Test results reported in PubChem BioAssay AID602262 (National Center for Advancing Translational Sciences (NCATS), 2012).
The source made the active and inactive calls. Calls follow the shape of the dose curve; as a rule, active = well fitted curve in the direction sought with a large enough effect; inactive = no such curve, though single readings can be large or run the other way.

Assay: qHTS Assay for Agonists of the Relaxin Receptor RXFP1: V1B SAR
Settings: HEK293 V1B cells, cAMP TR-FRET, 30 min; series mostly up to 78.1 µM; activation: at the top concentration
Text: The relaxin hormone is involved in the variety of biological functions in normal tissues and diseases. The role of relaxin is well-established in female reproduction and parturition, mammary gland and endometrial development, maintenance of myometrial quiescence during pregnancy. Relaxin signaling through its G protein-coupled receptor (GPCR) RXFP1 results in ECM remodeling through regulation of collagen deposition, cell invasiveness, proliferation and overall tissue homeostasis. […] Recombinant human relaxin (rhRlx) is currently being tested in clinical trials as a protective agent in congestive heart failure, in treating severe preeclampsia, and as an anti-fibrotic agent in systemic sclerosis. Upon relaxin binding RXFP1 activation leads to the activation of adenylate cyclase (AC) via Gs. cAMP will activate PKA, which phosphorylates many signaling proteins. Thus, detection of cAMP increase is an easy and reliable indication of relaxin receptor activation. To screen for agonists of the relaxin receptor, a HEK293T cell line stably transfected with RXFP1 was used. RXFP1 activation was assayed by changes in cAMP levels as detected with a time-resolved fluorescence energy transfer (TR-FRET) cAMP detection kit. This assay measures activation of a cell expressing V1B, another GPCR targeted by relaxin, to determine the selectivity of compounds for RXFP1. NIH Chemical Genomics Center [NCGC] NIH Molecular Libraries Probe Production Centers Network [MLPCN] MLPCN Grant: R03 MH085705-01A1 Assay Submitter (PI): Alexander Agoulnik
This is a cell-based assay for cAMP second messenger response to screen for agonists of the RXFP2 receptor. The assay was conducted in the presence of a PDE4 inhibitor (Ro 20174). The cells were lysed and the cAMP levels were measured with a TR-FRET cAMP kit. Presence of cAMP in the cell lysate disrupts binding between the cryptate-labeled anti-cAMP and d2-labeled cAMP pair, leading to a decrease in the TR-FRET signal. Data were normalized to the controls for basal activity (buffer only) and 100% activity (29 nM porcine relaxin). The EC50 values were determined from concentration-response data modeled with the standard Hill equation 1536-well assay protocol for the HEK293 V1B cAMP assay: (1) Add 3 ul HEK293 RXFP2 cell culture. 2000 cells/well in DMEM/F12, 10% FBS, 1x Pen/Strep (dispensed offline with MultiDrop Combi). (2) Incubate 16-24 hr at 37C, 5% CO2. (3) Add 1 ul 400uM Ro20174 in DPBS, 0.05% BSA, 0.005% Tween 20. (3) Add 23 nl compounds in DMSO solution. Final concentration was 0.5 - 58 uM. (4) Incubate 30 min at 37C, 5% CO2. (5) Add 1 ul cAMP-d2 in lysis buffer (HTRF cAMP HiRange kit, CisBio). (6) Add 1 ul anti-cAMP antibody-cryptate in lysis buffer (HTRF cAMP HiRange kit, CisBio). (7) Incubate 30 min at room temperature. (6) Detect the assay plate in a ViewLux plate reader (PerkinElmer) with Ex=320 nm, Em1=615 nm and Em2=665 nm. Keywords: relaxin, RXFP1, RXFP2, G-protein coupled receptor, cAMP, agonist, high throughput screening, MLSMR, MLSCN, NIH Roadmap, qHTS and NCGC

activation, inactive:
CCOc1ccccc1S(=O)(=O)Nc1ccccc1C(=O)Nc1cccc(S(=O)(=O)C(F)(F)F)c1 4.37%, CCC(CC)C(=O)Nc1ccccc1C(=O)Nc1cccc(C(F)(F)F)c1 1.55%, CCOc1ccccc1C(=O)Nc1ccccc1C(=O)Nc1cccc(C(F)(F)F)c1 7.36%, COc1ccc(C(=O)Nc2ccccc2C(=O)Nc2cccc(C(F)(F)F)c2)cc1 3.66%, O=C(NCc1ccco1)c1ccccc1NC(=O)c1ccccc1NC(=O)C1CCCCC1 5.67%, CCCCC(=O)Nc1ccccc1C(=O)Nc1cccc(C(F)(F)F)c1 -2.71%, O=C(Nc1cccc(-c2cccc(C(F)(F)F)c2)c1)c1ccccc1NC(=O)C1CCCCC1 2.41%, O=C(NCc1cccc(C(F)(F)F)c1)c1ccccc1NC(=O)C1CCCCC1 -0.791%, O=C(Nc1cccc(C(F)(F)F)c1)c1ccccc1NC(=O)C1CCC1 8.48%, O=C(Nc1cccc([N+](=O)[O-])c1)c1ccccc1NC(=O)C1CCCCC1 1.46%, COc1ccccc1C(=O)Nc1ccccc1C(=O)Nc1cccc(S(=O)(=O)C(F)(F)F)c1 -2.19%, COCCNc1ccccc1C(=O)Nc1cccc(C(F)(F)F)c1 -6.16%, Cc1ccccc1C(=O)Nc1ccccc1C(=O)Nc1cccc(C(F)(F)F)c1 -2.4%, CC(C)Oc1ccccc1C(=O)Nc1ccccc1C(=O)Nc1cccc(S(=O)(=O)C(F)(F)F)c1 -0.72%, CCOc1ccccc1C(=O)Nc1ncccc1C(=O)Nc1cccc(S(=O)(=O)C(F)(F)F)c1 2.36%, COCCOc1ccccc1C(=O)Nc1cccc(C(F)(F)F)c1 -3.76%, CCOc1ccccc1C(=O)Nc1ccccc1CNc1cccc(S(=O)(=O)C(F)(F)F)c1 2.87%, CCOc1ccccc1C(=O)Nc1cnccc1C(=O)Nc1cccc(S(=O)(=O)C(F)(F)F)c1 2.84%, CC(C)Oc1ccccc1C(=O)Nc1ccccc1C(=O)Nc1cccc(C(F)(F)F)c1 -5.45%, COc1cccc(C(=O)Nc2ccccc2C(=O)Nc2cccc(C(F)(F)F)c2)c1 1.57%, O=C(Nc1cccc(C(F)(F)F)c1)c1ccccc1NC(=O)c1ccccc1OC(F)(F)F 2.56%, COCCOc1ccccc1C(=O)Nc1ccccc1C(=O)Nc1cccc(C(F)(F)F)c1 -2.02%, O=C(Nc1cccc(C(F)(F)F)c1)c1ccccc1NC(=O)C1CCCCC1 1.32%, COc1ccccc1-c1ccccc1C(=O)Nc1cccc(C(F)(F)F)c1 3.5%, CCCCOc1ccccc1C(=O)Nc1ccccc1C(=O)Nc1cccc(S(=O)(=O)C(F)(F)F)c1 -0.668%, Cc1ccc(NC(=O)c2ccccc2NC(=O)C2CCCCC2)cc1 0.657%
